# Data taken from PMC11062922 (Nature Chemical Biology, 2023).
# Read-outs that look alike come from different tables or passages of the source.
# Legend:
# Set-up in all cases: species or system human, MV4-11 + K-562 + COLO205 + SK-N-BE2 + OVCAR-8
# EGFR = conditions: read-out: apparent Kd, n = 1
# MAP2K5 = conditions: read-out: apparent Kd, n = 1
# RIPK2 = conditions: read-out: apparent Kd, n = 1
# MAP3K12 = conditions: read-out: apparent Kd; compound concentrations: 100 nM and 1000 nM (sheet 'Samples'), CATDS: 0.23080963599757501; n = 1
# PIK3CD = conditions: read-out: apparent Kd; compound concentrations: 100 nM and 1000 nM (sheet 'Samples'), CATDS: 0.65461148719951301; n = 1
# ERBB3 = conditions: read-out: apparent Kd; compound concentrations: 100 nM and 1000 nM (sheet 'Samples'), CATDS: 6.7979180467830594E-2; n = 1
# FYN = conditions: read-out: apparent Kd; compound concentrations: 100 nM and 1000 nM (sheet 'Samples'), CATDS: 0.114580255038188; n = 1
# HCK = conditions: read-out: apparent Kd; compound concentrations: 100 nM and 1000 nM (sheet 'Samples'), CATDS: 0.242489240886436; n = 1
# LCK = conditions: read-out: apparent Kd; compound concentrations: 100 nM and 1000 nM (sheet 'Samples'), CATDS: 0.10096254508192699; n = 1
# LYN = conditions: read-out: apparent Kd; compound concentrations: 100 nM and 1000 nM (sheet 'Samples'), CATDS: 8.32238060167768E-2; n = 1
# RIPK3 = conditions: read-out: apparent Kd; compound concentrations: 100 nM and 1000 nM (sheet 'Samples'), CATDS: 6.5605703607897303E-2; n = 1
# SRC = conditions: read-out: apparent Kd; compound concentrations: 100 nM and 1000 nM (sheet 'Samples'), CATDS: 0.138583252116979; n = 1
# YES1 = conditions: read-out: apparent Kd; compound concentrations: 100 nM and 1000 nM (sheet 'Samples'), CATDS: 0.11029012837176901; n = 1
# GAK = conditions: read-out: apparent Kd; compound concentrations: 100 nM and 1000 nM (sheet 'Samples'), CATDS: 0.38094365160878402; n = 1
# FECH = conditions: read-out: apparent Kd; compound concentrations: 100 nM and 1000 nM (sheet 'Samples'), CATDS: 0.53771916993111701; n = 1
# VDAC3 = conditions: read-out: apparent Kd; compound concentrations: 100 nM and 1000 nM (sheet 'Samples'), CATDS: 0.46722570663248902; n = 1
# [1] = compound concentrations:100 nM and 1000 nM (sheet 'Samples')
smiles,measurement,setting,value
Cl.O=C(O[C@H]1CN[C@H](C#Cc2cc3ncnc(Nc4ccc5c(cnn5Cc5ccccc5)c4)c3s2)C1)N1CCOCC1 [GSK200398A_KCGS],potency estimated from few doses,EGFR; [1],26.7 nM
same,potency estimated from few doses,MAP2K5; [1],2200 nM
same,potency estimated from few doses,RIPK2; [1],936 nM
Cl.Fc1ccccc1COc1ccc(Nc2ncnc3ccc(-c4nnc(C(F)(F)F)o4)cc23)cc1Cl [GW424170A],potency estimated from few doses,"EGFR; compound concentrations: 100 nM and 1000 nM (sheet 'Samples'), CATDS: 0.318491462582081",448 nM
same,potency estimated from few doses,MAP3K12,1290 nM
same,potency estimated from few doses,PIK3CD,104 nM
O=C(NCCCN1CCOCC1)c1cccc(Nc2nccc(Nc3ccc(Oc4ccccc4)cc3)n2)c1 [GW663929X],potency estimated from few doses,ERBB3,1550 nM
same,potency estimated from few doses,FYN,343 nM
same,potency estimated from few doses,HCK,96.7 nM
same,potency estimated from few doses,LCK,455 nM
same,potency estimated from few doses,LYN,756 nM
same,potency estimated from few doses,"MAP2K5; compound concentrations: 100 nM and 1000 nM (sheet 'Samples'), CATDS: 7.7428617985082396E-2",947 nM
same,potency estimated from few doses,"RIPK2; compound concentrations: 100 nM and 1000 nM (sheet 'Samples'), CATDS: 0.16454989385531299",175 nM
same,potency estimated from few doses,RIPK3,1820 nM
same,potency estimated from few doses,SRC,236 nM
same,potency estimated from few doses,YES1,373 nM
C#Cc1cccc(Nc2ncnc3cc(OC)c(OC4CCN(C)CC4)cc23)c1 [BI00007366],potency estimated from few doses,"EGFR; compound concentrations: 100 nM and 1000 nM (sheet 'Samples'), CATDS: 0.27319466125259201",1300 nM
same,potency estimated from few doses,GAK,634 nM
same,potency estimated from few doses,"RIPK2; compound concentrations: 100 nM and 1000 nM (sheet 'Samples'), CATDS: 0.36838569788984799",674 nM
Cc1nnc(-c2cccc(-c3ccc(C(=O)NCC4CC4)cc3)c2)o1 [GW734508X],potency estimated from few doses,FECH,1500 nM
same,potency estimated from few doses,VDAC3,1990 nM
